PubChem BioAssay (NCATS)
Inconclusive results are not listed. Where a call stands in place of a potency, no number is given. Calls of active or inactive are those of the source. The call rests on the fitted dose curve; in most records, active means well fitted cell-killing curve with a large enough effect; inconclusive means small, poorly fitted or top-dose-only effect, or effect the other way; inactive means no such curve, though single readings can be large or run the other way. Non-standard residues stand in square brackets, D forms with d. Residues, ends and D or L forms follow the SMILES beside them. *: point of attachment. Sta = CC(C)C[C@H](N)[C@@H](O)CC(=O)O; Isovaleryl = CC(C)CC(=O)*

Test: Quantitative High-Throughput drug screen in 47 multiple myeloma cell lines against the NCATS MIPE library collection: Karpas417_ECACC cell viability assay (AID 1918961)
Settings: Karpas417 myeloma viability, CellTiter-Glo ATP luminescence, 48 h; viability (% of DMSO): at 45.8 µM (top of the series)
Source text: PI: Beverly A. Mock Ph.D.
Laboratory of Cancer Biology and Genetics,
Center for Cancer Research, National Cancer Institute,
National Institute of Health, Bethesda, Maryland
Drug resistance and disease progression are common in multiple myeloma (MM) patients, underscoring the need for new therapeutic combinations. […] We hypothesized that effective combinations would reduce MYC expression and enhance p16 activity. […] These preclinical data identify potentially useful drug combinations for evaluation in drug-resistant MM and reveal potential mechanisms of combined drug sensitivity.
Described herein is the primary MIPE qHTS used to cherrypick compounds. Validated compounds were then further tested for potential synergistic activiy.
[1] Peat TJ, Gaikwad SM, Dubois W, Gyabaah-Kessie N, Zhang S, Gorjifard S, Phyo Z, Andres M, Hughitt VK, Simpson RM, Miller MA, Girvin AT, Taylor A, Williams D, D'Antonio N, Zhang Y, Rajagopalan A, Flietner E, Wilson K, Zhang X, Shinn P, Klumpp-Thomas C, McKnight C, Itkin Z, Chen L, Kazandijian D, Zhang J, Michalowski AM, Simmons JK, Keats J, Thomas CJ, Mock BA. Drug combinations identified by high-throughput screening promote cell cycle transition and upregulate Smad pathways in myeloma. Cancer Lett. 2023 Aug 1;568:216284. doi: 10.1016/j.canlet.2023.216284. Epub 2023 Jun 24. PMID: 37356470; PMCID: PMC10408729.
SEQUENCE No. (e.g., 1, 2, 3, etc.); […] (e.g., Cells, Incubation, Reagent, etc.); VALUE and DESCRIPTION.
1; Cells; 5 uL; white, solid bottom 1536-well Greiner assay plate.
2; Compounds; 23 nL; Kalypsis pin tool (Wako USA) equipped with a 1536-well pin head to transfer to the assay plates.
3; Incubation; 48 hours; 37C incubation.
4; Reagent;5uL; CellTiter Glo (Promega).
5; Detector; 425V; Luminescence; Viewlux PerkinElmer.
NOTES (numbers refer to Sequence numbers above)
1. The cell-based screening methods employed in this study were like those previously published. Briefly, the corresponding myeloma cell lines were screened in 1,536-well plates with 500 cells, 5-uL per well for inhibition of cell viability (assessed by measuring ATP levels with CellTiterGlo).
2. NCATS MIPE 4.0 library of approved and investigational drugs were added using the Kalypsis pin tool. Wells treated with DMSO only for 100% viability and media only wells for 0% viability were used as controls.
3. The assay plates were covered and incubated for 48 hours in a 37C, 5% CO2 incubator with controlled humidity.
4. After 48 hours, CellTilter-GloTM luminescent substrate mix (Promega) reagent was added to the assay plate and plates we incubated for 5 min at room temperature.
5. Signal was measured as median relative luminescence units on a ViewLux (PerkinElmer) multiplate reader.
[1] Heske CM, Davis MI, Baumgart JT, Wilson K, Gormally MV, Chen L, Zhang X, Ceribelli M, Duveau DY, Guha R, Ferrer M, Arnaldez FI, Ji J, Tran HL, Zhang Y, Mendoza A, Helman LJ, Thomas CJ. Matrix Screen Identifies Synergistic Combination of PARP Inhibitors and Nicotinamide Phosphoribosyltransferase (NAMPT) Inhibitors in Ewing Sarcoma. Clin Cancer Res. 2017 Dec 1;23(23):7301-7311. doi: 10.1158/1078-0432.CCR-17-1121. Epub 2017 Sep 12. PMID: 28899971; PMCID: PMC6636827.
Potency means the concentration at half of the fitted maximal effect.

Row | SMILES | Potency | viability (% of DMSO)
1 | CC(C)c1nc(CN(C)C(=O)N[C@H](C(=O)N[C@@H](Cc2ccccc2)C[C@H](O)[C@H](Cc2ccccc2)NC(=O)OCc2cncs2)C(C)C)cs1 | inactive | 
2 | O=C(NC(Cc1cc(=O)[nH]c2ccccc12)C(=O)O)c1ccc(Cl)cc1 (stereo unspecified) | inactive | 
3 | CCCCC(CC)COC(=O)C(C#N)=C(c1ccccc1)c1ccccc1 (stereo unspecified) |  | 94.7% (active)
4 | COc1c(O)cc2c(c1O)[C@@H]1O[C@H](CO)[C@@H](O)[C@H](O)[C@H]1OC2=O | inactive | 
5 | c1cnc2cc3c(cc2n1)C1CNCC3C1 | inactive | 
6 | C=CCc1cc(OC)c(O)c(C(=O)NCCO)c1 | inactive | 
7 | N[C@@H](Cc1cc(I)c(Oc2cc(I)c(O)c(I)c2)c(I)c1)C(=O)O | inactive | 
8 | Nc1cc(C(Cl)=C(Cl)Cl)c(S(N)(=O)=O)cc1S(N)(=O)=O | inactive | 
9 | COc1cc(OC)c(C(=O)CCCN2CCCC2)c(OC)c1 | inactive | 
10 | CN(C)c1ccc(O)c2c1C[C@H]1C[C@H]3[C@H](N(C)C)C(=O)C(C(N)=O)=C(O)[C@@]3(O)C(=O)C1=C2O | inactive | 
11 | Oc1ccc(OCc2ccccc2)cc1 | inactive | 
12 | CN(C)c1ccc2nc3ccc(=[N+](C)C)cc-3sc2c1 | 6620 nM (active) | 
13 | Cc1cc2c(s1)Nc1ccccc1N=C2N1CCN(C)CC1 | inactive | 
14 | CC[C@]1(O)C[C@H]2CN(CCc3c([nH]c4ccccc34)[C@@](C(=O)OC)(c3cc4c(cc3OC)N(C=O)[C@H]3[C@@](O)(C(=O)OC)[C@H](OC(C)=O)[C@]5(CC)C=CCN6CC[C@]43[C@@H]65)C2)C1 | 935 nM (active) | 
15 | Cc1cccc(CN2CCN(C(c3ccccc3)c3ccc(Cl)cc3)CC2)c1 (stereo unspecified) | inactive | 
16 | CCN(CC)CCOc1ccc(Nc2ncc3cc(-c4c(Cl)cccc4Cl)c(=O)n(C)c3n2)cc1 | 105 nM (active) | 
17 | Cc1cc(O)c2c(c1)C(=O)c1cc(O)cc(O)c1C2=O | inactive | 
18 | Nc1ccn([C@@H]2O[C@H](CO)[C@@H](O)C2O)c(=O)n1 (stereo partly specified) | inactive | 

Row | SMILES | Potency | viability (% of DMSO)
19 | COC(=O)C1=C(C)NC(C)=C(C(=O)OC(C)C)C1c1cccc2nonc12 (stereo unspecified) | inactive | 
20 | COCCCOc1ccnc(CS(=O)c2nc3ccccc3[nH]2)c1C (stereo unspecified) | inactive | 
21 | O=C(CCc1ccc(O)cc1)c1c(O)cc(O)cc1O | 132 nM (active) | 
22 | O=C(NCC1CCCCN1)c1cc(OCC(F)(F)F)ccc1OCC(F)(F)F (stereo unspecified) | 74.3 nM (active) | 
23 | Nc1nc(OCc2ccccc2)c2[nH]cnc2n1 | 16600 nM (active) | 
24 | O=C(c1ccccc1)c1ccc2n1CCC2C(=O)O (stereo unspecified) | inactive | 
25 | Cc1nc2n(c(=O)c1CCN1CCC(c3noc4cc(F)ccc34)CC1)CCCC2 | inactive | 
26 | CC(C)CC(=O)N[C@H](C(=O)N[C@H](C(=O)N[C@@H](CC(C)C)[C@@H](O)CC(=O)N[C@@H](C)C(=O)N[C@@H](CC(C)C)[C@@H](O)CC(=O)O)C(C)C)C(C)C (Isovaleryl-VV[Sta]A[Sta]-OH) | inactive | 
27 | O=c1c(O)c(-c2ccc(O)cc2O)oc2cc(O)cc(O)c12 | inactive | 
28 | Clc1ccc(C(Cn2ccnc2)OCc2c(Cl)cccc2Cl)c(Cl)c1 (stereo unspecified) | 16600 nM (active) | 
29 | CC(S)C(=O)NCC(=O)O (stereo unspecified) | inactive | 
30 | COc1cc2c(cc1OC)C1CC(=O)C(CC(C)C)CN1CC2 (stereo unspecified) | inactive | 
31 | CCC[C@@H]1C[C@@H](C(=O)N[C@@H]([C@H]2O[C@H](SC)[C@H](O)[C@@H](O)[C@H]2O)[C@@H](C)O)N(C)C1 | inactive | 
32 | Clc1ccc(C(Cn2ccnc2)OCc2ccsc2Cl)c(Cl)c1 (stereo unspecified) | 18700 nM (active) | 
33 | Nc1nc(N)c(N=O)c(OCC2CCCCC2)n1 | 2640 nM (active) | 
34 | Cc1cc(C2CCCCC2)n(O)c(=O)c1 | 2960 nM (active) | 
35 | C[C@H](Cn1cnc2c(N)ncnc21)OCP(=O)(O)O | inactive | 
36 | C[Se]CCC(N)C(=O)O (stereo unspecified) | inactive | 
